Experimental data reported in PubChem BioAssay (NCATS).
Results filed as inconclusive are left out. The source made the active and inactive calls. The call rests on the fitted dose curve; in most records, active means well fitted curve in the direction sought with a large enough effect; inconclusive means small, poorly fitted or top-dose-only effect, or another doubt; inactive means no such curve, though single readings can be large; an effect the other way counts as inactive or inconclusive.

Columns and labels:
[1] = target: Glutathione peroxidase 1 (Homo sapiens) (UniProt P07203); experiment: Primary qHTS Assay for Inhibitors of Recombinant Selenoprotein Glutathione Peroxidase 1 (GPX1) (AID 1845191); further: nearly all actives have a fitted effect of over 65% in size
Chain of Glutathione peroxidase 1 (Homo sapiens) (P07203 whole entry, looked up): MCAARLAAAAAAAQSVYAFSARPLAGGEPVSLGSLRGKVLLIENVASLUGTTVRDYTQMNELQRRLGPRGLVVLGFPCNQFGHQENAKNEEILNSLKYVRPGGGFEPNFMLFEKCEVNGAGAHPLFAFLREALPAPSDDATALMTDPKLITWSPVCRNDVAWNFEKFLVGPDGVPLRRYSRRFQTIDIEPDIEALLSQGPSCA
How it was run: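 GR-coupled readout: NADPH consumption tracked by fluorescence, ex 340/em 450 nm, at t=0 and after 15 min at RT. Final mix 10 nM GPX1, 1 mM GSH, 0.5 mM CHP, 0.5 mM NADPH, 100 nM GR, 0.01% BSA, following 30 min enzyme–compound preincubation.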

[2] = target: Luciferin 4-monooxygenase (Photinus pyralis) (UniProt P08659); experiment: Primary firefly luciferase (FLuc) qHTS assay for identification of artifact compounds. (AID 1845220); further: nearly all actives have a fitted effect of over 60% in size
How it was run: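 Titrated compounds were incubated 15 min at RT, protected from light, with luciferin and ATP at 10 uM; reaction started with 10 nM FLuc, luminescence imaged at 5 min, and concentration-response fitted by Hill equation.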

[3] = Primary fluorescence-based thiol-reactive (MSTI) qHTS assay for identification of artifact compounds. (AID 1845221);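 further: series mostly up to about 54 µM; thiol-reactive compounds lower the probe fluorescence signal; nearly all actives have a fitted effect of over 65% in size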
How it was run: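 One-hour, room-temperature, dark incubation of compound with 4 uM MSTI in PBS (pH 7.4, 2% DMSO) precedes a fluorescence read at 525 nm excitation, 598 nm emission; Hill-equation fitting yields concentration-response values.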

[4] = system: Nanoluciferase (engineered Oplophorus gracilirostris luciferase); experiment: Primary Nanoluciferase (NLuc) qHTS assay for identification of artifact compounds. (AID 1845222);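 further: NLuc secreted into diluted conditioned medium of S16 cells; series mostly up to about 54 µM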
How it was run: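 qHTS format, against NLuc in S16 cell-conditioned medium. Nano-Glo substrate 1:100 was added after 15 min at room temperature. Luminescence was taken after a further 5 min.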

[5] = target: Phospholipid hydroperoxide glutathione peroxidase GPX4 (Homo sapiens) (UniProt P36969); experiment: Primary qHTS Assay for Inhibitors of Recombinant Selenoprotein Glutathione Peroxidase 4 (GPX4) (AID 1845192); further: nearly all actives have a fitted effect of over 65% in size; further: potency means the concentration at half of the fitted maximal effect
Chain of Phospholipid hydroperoxide glutathione peroxidase GPX4 (Homo sapiens) (P36969 whole entry, looked up): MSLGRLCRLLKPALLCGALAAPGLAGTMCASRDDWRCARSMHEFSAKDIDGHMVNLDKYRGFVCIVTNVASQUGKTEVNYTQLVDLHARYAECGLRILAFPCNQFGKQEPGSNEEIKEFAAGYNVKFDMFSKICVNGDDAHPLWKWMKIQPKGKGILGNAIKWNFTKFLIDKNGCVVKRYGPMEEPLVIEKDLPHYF
How it was run: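 Steps: GPX4 plus compound, 30 min RT; add GR/GSH/NADPH master mix; start with cumene hydroperoxide; read 340/450 nm fluorescence at 0 and 15 min. Finals were 200 nM GPX4, 1 mM GSH, 0.5 mM CHP, 0.5 mM NADPH, 100 nM GR.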

Measured: Potency

CN1C(=O)N(c2ccc(C#N)c(C(F)(F)F)c2)C(=O)[C@]1(CO)c1ccccc1
inactive: [1] | [2] | [3] | [4]

CN1C(=O)c2ccccc2NC(=O)C1Cc1ccccc1 (centres undefined)
inactive: [1] | [5] | [2] | [4]

O=C1C2CC=CCC2C(=O)N1SC(Cl)(Cl)Cl (centres undefined)
active: [5] 14.1 µM

C[C@@H]1C(=O)O[C@H]2[C@H](O)[C@@]34[C@@H]5OC(=O)[C@@]3(O[C@@H]3OC(=O)[C@@H](O)[C@@]34[C@H](C(C)(C)C)[C@H]5O)[C@@]12O
inactive: [1] | [5] | [2] | [4]

COC1=CC(=O)O[C@@H](CCc2ccccc2)C1
inactive: [1] | [2] | [3] | [4]

CCc1[nH]c2ccc(OC)cc2c1CCN(C)C
inactive: [1] | [5] | [2] | [4]

COC(=O)[C@@]12C(=O)C(C)C(=O)[C@]1(C)C(C)=C[C@H]1[C@]3(C=O)CC[C@H](OC(C)=O)C(C)(C)[C@H]3CC[C@@]12C (some centres undefined)
inactive: [1] | [5] | [2] | [4]

C[C@@]1(C(=O)O)CC[C@]2(C)CC[C@]3(C)C4=CC(=O)c5cc(O)c(O)cc5[C@]4(C)CC[C@@]3(C)[C@@H]2C1
inactive: [1] | [5] | [2] | [4]
